Screens (PubChem)
Autofluor counter – flagged as autofluorescent in microsphere protease counterscreen; compound autofluorescence counterscreen, microsphere flow cytometry; hits give high values; fluorescence intensity (concentration not given with the values); 360,000 tested, 3.1% active; in the data active = fluorescence intensity above about 16000; inconclusive = no clear call, values can overlap the other calls
BoNT F protease – inhibitors of Botulinum neurotoxin F light chain protease; Multiplex microsphere protease cleavage assay, flow cytometry; inhibition, % at 10 µM; 360,000 tested, 0.22% active; in the data active = inhibition above about 35%, passing the limit was not always enough; inconclusive = no clear call, values can overlap the other calls; note: plate controls were buffer without enzyme for full effect and enzyme alone for no effect
BoNT A protease – blocks Botulinum neurotoxin A light chain protease; AID 588499; inhibition, % at 10 µM; multiplex microsphere protease substrate cleavage, flow cytometry; 360,000 tested, 0.17% active; note: plate controls were buffer without enzyme for full effect and enzyme alone for no effect
Anthrax LF inh2 – anthrax lethal factor protease inhibition; multiplex microsphere protease cleavage assay, LF; inhibition, % at 10 µM; 360,000 tested, 0.12% active; note: plate controls were buffer without enzyme for full effect and enzyme alone for no effect
GDH-TPI counter – inhibits GDH-TPI coupling enzymes, artifact for Mtb FBA screen; GDH-TPI coupled enzyme counterscreen, NADH absorbance; 360,000 tested, 1.2% active; inhibition, % at 4.8 µM; in the data active = inhibition above about 30%;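 note: 0% = DMSO wells and 100% = wells lacking the enzyme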
Mtb FBA inh – Mtb fructose-bisphosphate aldolase inhibition; P9WQA3; purified M. tuberculosis FBA, fluorescence read-out; inhibition, % at 1 µM; 360,000 tested, 2.3% active; AID 588726; in the data active = inhibition above about 27%;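 note: 0% = vehicle and 100% = reference inhibitor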
Target sequence (P9WQA3 whole entry, looked up): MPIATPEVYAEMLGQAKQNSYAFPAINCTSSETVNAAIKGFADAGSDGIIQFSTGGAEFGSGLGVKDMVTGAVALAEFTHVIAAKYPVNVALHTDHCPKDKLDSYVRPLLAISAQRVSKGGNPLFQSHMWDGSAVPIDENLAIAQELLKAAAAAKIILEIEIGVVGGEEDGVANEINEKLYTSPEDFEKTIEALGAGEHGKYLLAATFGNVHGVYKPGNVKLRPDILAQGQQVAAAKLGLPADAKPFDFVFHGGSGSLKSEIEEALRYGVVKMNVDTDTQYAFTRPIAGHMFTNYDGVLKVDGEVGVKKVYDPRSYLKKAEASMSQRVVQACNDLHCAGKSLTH
Active calls of the source: *; ? = inconclusive; . = not tested or not shown; + = active, no number. Hits are enriched below; roughly 6.7% of the tested compounds scored in any of these assays. Cut-off read from the data, not from the text of the source, unless noted: active = inhibition above about 30%; inconclusive = no clear call, values can overlap the other calls; inactive = below that.

SMILES	Autofluor counter	BoNT F protease	BoNT A protease	Anthrax LF inh2	GDH-TPI counter	Mtb FBA inh
COC(=O)C1CCN(C(=O)c2ccc(Cl)c(S(=O)(=O)NCc3cccnc3)c2)CC1	23363*	-4	?	-3	1	0
Nc1c(Cl)ncnc1N/N=C/c1ccc(O)cc1	3528	1	-1	-10	42*	2
Cc1c(NS(=O)(=O)c2ccc(N3CCCCC3)c([N+](=O)[O-])c2)c(=O)n(-c2ccccc2)n1C	9609	4	1	-1	0	-2
O=C(Nc1ccc2ccccc2c1)c1ccccc1[N+](=O)[O-]	4128	-1	0	-8	3	16
C[C@H](NC(=O)Cn1cncn1)c1ccccc1	17083*	0	-1	1	-3	1
Cc1cccc(OCc2nnc(SCC(=O)NCC3CCCO3)n2C)c1 (stereo not drawn)	5849	0	0	0	-10	-5
CC(=O)N1CCN(Cc2nc3cc(NC(=O)C4CCCCC4)ccc3n2C)CC1	20181*	-1	?	2	0	2
CCOC(=O)c1c(-n2c(C)cc(C=C3C(=O)NC(=S)NC3=O)c2C)sc2c1CCCC2	9156	29	36*	38*	32*	3
CON=C1CCN(c2ncc(C(F)(F)F)cc2Cl)CC1	19907*	1	?	1	-7	4
CCOc1cccc(-c2nnc3sc(-c4cccs4)nn23)c1	17165*	0	-2	1	12	2
Cc1ccc(NC(=O)CC2S/C(=N/N=C/c3c[nH]c4ccccc34)NC2=O)cc1 (stereo not drawn)	6546	1	0	-2	39*	-2
CCOC(=O)CN(C(=O)CSc1nnc(CNc2ccc(C)cc2C)o1)c1ccccc1	21560*	1	1	-15	1	1
Cc1cc(C(=O)N2CCN(c3cccc(Cl)c3)CC2)c(C)o1	4003	?	1	-4	0	0
COc1cccc(OC)c1C(=O)Nc1ccc2c(c1)CCCN2S(=O)(=O)c1ccc(C)cc1	4454	-14	-1	1	1	0
COc1ccc(N2C(=O)CC(Sc3nc(C)cc(C)n3)C2=O)cc1OC (stereo not drawn)	3610	?	-1	6	-4	0
CCOC(=O)c1c(-c2ccccc2)csc1NC(=O)c1ccc(N2C(=O)CCC2=O)cc1	22792*	1	1	1	6	2
COc1ccccc1OCCOCCn1cnc2ccccc2c1=O	19899*	2	?	-1	-2	1
O=C(NN=Cc1ccc(N(CCCl)CCCl)cc1Cl)c1cccnc1	4126	5	0	-4	72*	8
COc1cc(/C=N/NC(=O)c2cccc(N3CCCC3=O)c2)ccc1O	3776	-7	-1	24	40*	0
CCOc1ccc(CNc2ccc3c(c2)nc(C)n3C)cc1	2732	-10	-1	-4	2	2
COCCn1c(SCc2csc(-c3ccccc3)n2)nc2ccccc21	22786*	-6	?	-1	8	-2
COc1ccc(-c2cc(N)n(S(=O)(=O)c3c(F)c(F)c(F)c(F)c3F)n2)cc1OC	16388*	-1	?	0	-1	-3
O=C(NCc1ccc2c(c1)OCO2)c1ccco1	4800	-2	0	2	0	-3
CCOc1cc2c3c(c1)C1(OCCO1)C(=O)N3C(C)(C)CC2C (stereo not drawn)	2968	-10	-1	1	3	0
CCC(=O)Nc1ccc(Oc2ccc(NC(=O)CC)c(NC(=O)CC)c2)cc1	4123	-4	-1	-2	-7	-3
SMILES	Autofluor counter	BoNT F protease	BoNT A protease	Anthrax LF inh2	GDH-TPI counter	Mtb FBA inh
O=C(OCc1cnc(Cl)s1)c1cccc(Cl)c1	2173	2	0	-2	7	0
COc1cccc(NC(=O)CN2C(=O)C3(OCCCO3)c3ccccc32)c1	22688*	1	?	-3	4	-2
CS(=O)(=O)N(CC(=O)Nc1ccccc1F)C1CCCCC1	4258	-13	-2	0	8	2
Clc1ccccc1CSc1ncn(-c2ccccc2)n1	21905*	0	2	2	-3	3
CCN(CC)Cc1c(O)ccc2c(=O)c(Oc3ccccc3OC)c(C)oc12	3700	-2	-2	-4	22	+
COc1ccc(NC(=O)N(C)C[C@H]2Oc3c(NS(=O)(=O)c4ccc(OC)cc4)cccc3C(=O)N([C@H](C)CO)C[C@@H]2C)cc1	3031	-2	0	-13	13	1
NC(=O)c1ccc(NC(=O)c2ccccc2S(=O)(=O)c2ccccc2[N+](=O)[O-])cc1	2587	-5	0	-3	1	4
Cc1cccc2cc(C(c3nnnn3Cc3ccccc3)N3CCCc4ccccc43)c(=O)[nH]c12 (stereo not drawn)	23808*	2	?	5	8	4
Cc1ccc(C(=O)O/N=C(\N)c2cccc([N+](=O)[O-])c2)cc1	19951*	-2	-1	-1	-1	-1
CCN1CCc2c(C#N)c(N3CCCCC3)nc(N3CCOCC3)c2C1	3206	1	2	4	8	16
C=CCn1c(SCC(=O)N2CCCC2)nc2cc(C(=O)NCC3CCCO3)ccc2c1=O (stereo not drawn)	16153*	3	1	-2	7	0
CCSc1nnc(NC(=O)[C@@H](NC(=O)c2cccc(C)c2)C(C)C)s1	9462	-7	0	-9	11	4
Cc1cccc(C)c1NC(=S)NCc1ccccc1	3900	0	1	-2	-4	0
CCN(CC)CCN1C(=O)C(=O)/C(=C(/O)c2ccc(F)cc2)C1c1ccncc1 (stereo not drawn)	2836	-6	0	0	4	5
Cc1ccccc1-c1nc(S(=O)(=O)c2ccc(Br)cc2)c(NCc2cccnc2)o1	20211*	0	1	-3	7	0
CC1CCc2cc(F)ccc2N1C(=O)CSc1nnc(-c2cccs2)n1C (stereo not drawn)	23587*	-3	?	-3	10	-2
CCCCCn1c(CN2CCN(C(=O)OCC)CC2)nc2c1c(=O)[nH]c(=O)n2C	11366	-4	0	-3	0	1
COc1ccc(CC(=O)Nc2cc3oc4ccccc4c3cc2OC)cc1	2208	0	0	-3	11	1
Cn1c(Cn2c(=O)sc3ccccc32)nnc1SCC(=O)N1CCOCC1	5622	-7	0	-3	4	-2
CCN(CC)c1ccc(C=C2SC(=S)NC2=O)cc1	6096	4	0	0	22	-39
O=c1c(Br)c(NCc2ccccc2)cnn1-c1ccc(F)cc1	4672	-4	0	-2	2	1
CC1CC(=O)NN=C1c1ccc(N(C)C)c([N+](=O)[O-])c1 (stereo not drawn)	18577*	5	3	3	37*	-5
